This is part of a sample that, as a whole, favours compounds with a hit. Of some 83,000 tested, about 20% had one in any assay.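 Activity criterion: percent growth below 10, measured after cells in 96-well plates were exposed to a single compound concentration for 48 hours.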 The source made the active and inactive calls.
Key:
Experiment in all cases: NCI-60 one-dose screen, 48 h (100 = growth as untreated, 0 = no growth, -100 = all killed)
Settings in all cases: 10 µM unless noted
SR leukemia = test system: SR leukemia
RPMI-8226 leukemia = test system: RPMI-8226 leukemia
OVCAR-8 ovarian = test system: OVCAR-8 ovarian
OVCAR-5 ovarian = test system: OVCAR-5 ovarian
OVCAR-4 ovarian = test system: OVCAR-4 ovarian
SK-OV-3 ovarian = test system: SK-OV-3 ovarian
IGROV1 ovarian = test system: IGROV1 ovarian
OVCAR-3 ovarian = test system: OVCAR-3 ovarian
HS 578T breast = test system: HS 578T breast
NCI/ADR-RES ovarian = test system: NCI/ADR-RES ovarian

Measured: growth

N=C(c1ccccc1)N(Cc1ccccc1)Cc1ccccc1
inactive: SR leukemia 64.8% | RPMI-8226 leukemia 94.4% | OVCAR-8 ovarian 97.9% | OVCAR-5 ovarian 86.3% | OVCAR-4 ovarian 84.9% | SK-OV-3 ovarian 98.1% | IGROV1 ovarian 67% | OVCAR-3 ovarian 110% | HS 578T breast 113% | NCI/ADR-RES ovarian 99.8%

CC(=O)O.[In]
inactive: SR leukemia 93.4% | RPMI-8226 leukemia 102% | OVCAR-8 ovarian 102% | OVCAR-5 ovarian 105% | OVCAR-4 ovarian 114% | SK-OV-3 ovarian 103% | IGROV1 ovarian 106% | OVCAR-3 ovarian 116% | NCI/ADR-RES ovarian 107%

CCS(=O)(=O)N[C@@H]1O[C@H](COC(C)=O)C(OC(C)=O)[C@H](OC(C)=O)C1OC(C)=O (stereo partly drawn)
inactive: SR leukemia 104% | RPMI-8226 leukemia 105% | OVCAR-8 ovarian 98.6% | OVCAR-5 ovarian 98.8% | OVCAR-4 ovarian 102% | SK-OV-3 ovarian 97.3% | IGROV1 ovarian 106% | OVCAR-3 ovarian 101% | NCI/ADR-RES ovarian 108%

O=C(Nc1ccc(Cl)c(Cl)c1)O/N=C\c1c(Cl)ccc([N+](=O)[O-])c1Cl
active: SR leukemia -23.7% | RPMI-8226 leukemia -52.7% | OVCAR-8 ovarian 8% | OVCAR-4 ovarian -65.8% | IGROV1 ovarian -45.8% | OVCAR-3 ovarian -99.3%
inactive: OVCAR-5 ovarian 12.1% | SK-OV-3 ovarian 61.3% | NCI/ADR-RES ovarian 16.5%

Oc1ccc([S+](c2ccc(O)cc2)c2ccc(O)cc2)cc1
inactive: SR leukemia 89.1% | RPMI-8226 leukemia 96% | OVCAR-8 ovarian 94.3% | OVCAR-5 ovarian 101% | OVCAR-4 ovarian 107% | SK-OV-3 ovarian 106% | IGROV1 ovarian 110% | OVCAR-3 ovarian 114% | NCI/ADR-RES ovarian 112%

CCCCCCC(=O)C(C)C
inactive: SR leukemia 90.7% | RPMI-8226 leukemia 105% | OVCAR-8 ovarian 99.1% | OVCAR-5 ovarian 110% | OVCAR-4 ovarian 110% | SK-OV-3 ovarian 110% | IGROV1 ovarian 102% | OVCAR-3 ovarian 107% | HS 578T breast 105% | NCI/ADR-RES ovarian 103%

COc1ccc(OC)c(Cn2cc3c(c2-c2ccccc2)CCc2cnoc2-3)c1
inactive: SR leukemia 22% | RPMI-8226 leukemia 61.1% | OVCAR-8 ovarian 79% | OVCAR-5 ovarian 90.8% | OVCAR-4 ovarian 77.6% | SK-OV-3 ovarian 48.2% | IGROV1 ovarian 44.7% | OVCAR-3 ovarian 17.9% | HS 578T breast 59.3% | NCI/ADR-RES ovarian 20.5%

O=CN/N=C/c1ccc(Cl)c([N+](=O)[O-])c1
inactive: SR leukemia 39.9% | RPMI-8226 leukemia 15.6% | OVCAR-8 ovarian 18.1% | OVCAR-5 ovarian 31% | OVCAR-4 ovarian 49.6% | SK-OV-3 ovarian 46.9% | IGROV1 ovarian 16.9% | OVCAR-3 ovarian 18.1% | NCI/ADR-RES ovarian 107%

COc1ccc(/C=C2\CCCC3=C2N=C2SC=NN2C3c2ccc(OC)c(OC)c2)cc1OC (stereo not drawn)
inactive: SR leukemia 34.3% | OVCAR-5 ovarian 59.7% | OVCAR-4 ovarian 49.1% | SK-OV-3 ovarian 81.9% | IGROV1 ovarian 47.8% | OVCAR-3 ovarian 37.8% | HS 578T breast 86.4% | NCI/ADR-RES ovarian 21.4%
active: RPMI-8226 leukemia -14.8% | OVCAR-8 ovarian 9.01%

Cc1nc(N)sc1C(=O)NCCO
inactive: SR leukemia 161% | RPMI-8226 leukemia 115% | OVCAR-8 ovarian 102% | OVCAR-5 ovarian 107% | OVCAR-4 ovarian 113% | SK-OV-3 ovarian 113% | IGROV1 ovarian 118% | OVCAR-3 ovarian 102% | HS 578T breast 109% | NCI/ADR-RES ovarian 122%

CCCCCCCCCc1cc[n+](CC(=O)c2ccc([N+](=O)[O-])cc2)cc1
inactive: OVCAR-8 ovarian 11.7% | OVCAR-5 ovarian 18.9% | OVCAR-4 ovarian 19.8% | SK-OV-3 ovarian 50% | IGROV1 ovarian 26.6% | NCI/ADR-RES ovarian 66.3%
active: SR leukemia -14.3% | RPMI-8226 leukemia -25.8% | OVCAR-3 ovarian 3.13%

Nc1nc2c(c3cnccc13)C(c1cccc(Br)c1)Cc1cnccc1-2 (stereo not drawn)
inactive: SR leukemia 17.8% | OVCAR-8 ovarian 28.8% | OVCAR-5 ovarian 43.9% | OVCAR-4 ovarian 37.5% | SK-OV-3 ovarian 30.8% | IGROV1 ovarian 27.9% | HS 578T breast 42.3%
active: RPMI-8226 leukemia -2.76% | OVCAR-3 ovarian 1.08% | NCI/ADR-RES ovarian -4.12%

C/C(=N\Nc1ccc(Cl)cn1)c1ccccn1
inactive: OVCAR-8 ovarian 16.6% | OVCAR-5 ovarian 23.1% | OVCAR-4 ovarian 28.7% | IGROV1 ovarian 10.2% | OVCAR-3 ovarian 20.5% | HS 578T breast 34.6%
active: SR leukemia 4.86% | RPMI-8226 leukemia 8.56% | SK-OV-3 ovarian 3.63% | NCI/ADR-RES ovarian -10.2%

O=C1/C(=C\c2cn(-c3nc(N4CCOCC4)nc(N4CCOCC4)n3)c3ccccc23)c2ccccc2N1c1c(Cl)cccc1Cl
active: SK-OV-3 ovarian 7.66%
inactive: SR leukemia 27.4% | RPMI-8226 leukemia 60.1% | OVCAR-8 ovarian 76.1% | OVCAR-5 ovarian 52.1% | OVCAR-4 ovarian 65.1% | IGROV1 ovarian 36.2% | OVCAR-3 ovarian 69.6% | HS 578T breast 27.9% | NCI/ADR-RES ovarian 72.4%

CC(C)OCC1CO1 (stereo not drawn)
inactive: SR leukemia 102% | RPMI-8226 leukemia 113% | OVCAR-8 ovarian 113% | OVCAR-5 ovarian 101% | OVCAR-4 ovarian 115% | SK-OV-3 ovarian 106% | IGROV1 ovarian 110% | OVCAR-3 ovarian 107% | HS 578T breast 104% | NCI/ADR-RES ovarian 109%

N#CC1=C(N2CCOCC2)NC2c3ccccc3Sc3ccccc3N2C1=N (stereo not drawn)
inactive: SR leukemia 119% | RPMI-8226 leukemia 106% | OVCAR-8 ovarian 98.7% | OVCAR-5 ovarian 109% | OVCAR-4 ovarian 109% | SK-OV-3 ovarian 81.7% | IGROV1 ovarian 79.1% | OVCAR-3 ovarian 103% | NCI/ADR-RES ovarian 89.9%

Oc1ccccc1\C=N/N=C/C=C/c1ccccc1
inactive: SR leukemia 71.9% | RPMI-8226 leukemia 107% | OVCAR-8 ovarian 103% | OVCAR-5 ovarian 112% | OVCAR-4 ovarian 97.7% | SK-OV-3 ovarian 87.9% | IGROV1 ovarian 101% | OVCAR-3 ovarian 96.3% | HS 578T breast 106% | NCI/ADR-RES ovarian 102%

C=CN(C)S(C)(=O)=O
active: OVCAR-3 ovarian -14.1%
inactive: SR leukemia 14.2% | RPMI-8226 leukemia 16.8% | OVCAR-8 ovarian 34.8% | OVCAR-5 ovarian 90.9% | OVCAR-4 ovarian 70.4% | SK-OV-3 ovarian 13.8% | IGROV1 ovarian 51.5% | NCI/ADR-RES ovarian 20.1%

Oc1ccc(Br)cc1/C=N/NC(=S)NC12CC3CC(CC(C3)C1)C2
inactive: OVCAR-5 ovarian 46.9% | OVCAR-4 ovarian 36.9% | SK-OV-3 ovarian 39.7%
active: SR leukemia -7.5% | RPMI-8226 leukemia -21.3% | OVCAR-8 ovarian -31.3% | IGROV1 ovarian 5.57% | OVCAR-3 ovarian -26.5% | NCI/ADR-RES ovarian -3.63%

CC(=O)Nc1ccc(C(=O)/C=C/c2ccc(N(C)C)cc2)cc1
inactive: SR leukemia 96.6% | RPMI-8226 leukemia 102% | OVCAR-8 ovarian 102% | OVCAR-5 ovarian 106% | OVCAR-4 ovarian 109% | SK-OV-3 ovarian 101% | IGROV1 ovarian 95.4% | OVCAR-3 ovarian 105% | HS 578T breast 101% | NCI/ADR-RES ovarian 99.3%

CCOc1ccccc1/C=N\N=C(N/N=C/c1ccccc1OCC)N/N=C/c1ccccc1OCC
inactive: SR leukemia 15.7% | RPMI-8226 leukemia 18.8% | OVCAR-8 ovarian 18.4% | OVCAR-5 ovarian 13.9% | IGROV1 ovarian 21%
active: OVCAR-4 ovarian 7.81% | SK-OV-3 ovarian 2.98% | OVCAR-3 ovarian -19.7% | NCI/ADR-RES ovarian 6.36%

CC(=O)c1ccc2c(c1)c1ccccc1n2C
inactive: SR leukemia 77.9% | RPMI-8226 leukemia 93.2% | OVCAR-8 ovarian 95.4% | OVCAR-5 ovarian 108% | OVCAR-4 ovarian 115% | SK-OV-3 ovarian 96.5% | IGROV1 ovarian 87.6% | OVCAR-3 ovarian 108% | NCI/ADR-RES ovarian 91.2%

CCOC(=O)C1=C(c2ccccc2)NC(=O)NC1CN1C(=O)c2ccccc2C1=O (stereo not drawn)
active: SR leukemia -32.9%
inactive: RPMI-8226 leukemia 97.9% | OVCAR-8 ovarian 111% | OVCAR-5 ovarian 100% | OVCAR-4 ovarian 107% | SK-OV-3 ovarian 113% | IGROV1 ovarian 98.4% | OVCAR-3 ovarian 111% | HS 578T breast 105% | NCI/ADR-RES ovarian 103%

COc1ccc(Nc2c3ccccc3nc3ccccc23)cc1
inactive: RPMI-8226 leukemia 28.1% | OVCAR-8 ovarian 14.7% | OVCAR-5 ovarian 36.4% | OVCAR-4 ovarian 41.5% | SK-OV-3 ovarian 36.1% | IGROV1 ovarian 22.1% | OVCAR-3 ovarian 28.3% | HS 578T breast 59.5% | NCI/ADR-RES ovarian 28.1%
active: SR leukemia 1.46%

Nc1cc(N)c2nc(NCCc3ccc(Cl)c(Cl)c3)cnc2c1
inactive: OVCAR-8 ovarian 32.6% | OVCAR-5 ovarian 31% | SK-OV-3 ovarian 88.8% | IGROV1 ovarian 21.3% | HS 578T breast 62.1% | NCI/ADR-RES ovarian 89.6%
active: SR leukemia -69.7% | RPMI-8226 leukemia -48.9% | OVCAR-4 ovarian -96.7% | OVCAR-3 ovarian -43.4%

COC(=O)/C(Br)=C/c1c[nH]c2ccc(Br)cc12
active: SR leukemia -6.18% | IGROV1 ovarian -17.7%
inactive: RPMI-8226 leukemia 53.9% | OVCAR-8 ovarian 86.6% | OVCAR-5 ovarian 72.3% | OVCAR-4 ovarian 87.2% | SK-OV-3 ovarian 92% | OVCAR-3 ovarian 82.6% | HS 578T breast 100% | NCI/ADR-RES ovarian 80.4%

C/C(=C\c1ccc2ccccc2c1)[N+](=O)[O-]
inactive: OVCAR-8 ovarian 11.7% | OVCAR-5 ovarian 82.6% | OVCAR-4 ovarian 87.6% | SK-OV-3 ovarian 99.4% | NCI/ADR-RES ovarian 88.4%
active: SR leukemia 4.41% | RPMI-8226 leukemia -33.9% | IGROV1 ovarian -20% | OVCAR-3 ovarian -76.6%

Cc1ccc(CC(=O)O)c(C)c1
inactive: SR leukemia 94.1% | RPMI-8226 leukemia 104% | OVCAR-8 ovarian 100% | OVCAR-5 ovarian 98.8% | OVCAR-4 ovarian 105% | SK-OV-3 ovarian 108% | IGROV1 ovarian 112% | OVCAR-3 ovarian 103% | HS 578T breast 101% | NCI/ADR-RES ovarian 101%

— PubChem BioAssay (NCI)
